Laboratory results published in PubChem BioAssay AID1159580 (chemical genetic matrix, 2015).
About 2,000 (36%) of roughly 5,500 compounds were called active. Another 18% or so got no clear call; they are omitted. Some of the results follow. A number with no mark means an inactive call. Rule as the data show it: active = normalized growth mostly below about 0.91 (no sharp cut-off); inconclusive = no clear call, values can overlap the other calls; inactive = mostly above about 0.92.

Assay: chemical genetic growth profiling, strain panel (AID 1159580);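 also: tested at 20 µM; growth read once vehicle control cultures reached saturation at 30 °C; 1 = growth at the plate median or of vehicle wells; lower values mean less growth of the strain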
Details: S. cerevisiae deletion strains, growth OD

Q: For `NC(=S)N/N=C1/CCCc2ccccc21`, which normalized growth (locus YAR019C, strain CDC15, hits give low values) is on record?
A: Its normalized growth is 0.923.

Q: What about the normalized growth (locus YBL105C, strain PKC1, hits give low values) of the same compound?
A: The normalized growth was 0.944.

Q: And the normalized growth (locus YBR135W, strain CKS1, hits give low values)?
A: The normalized growth was 0.939.

Q: What about the normalized growth (locus YBR136W, strain MEC1, hits give low values) of the same compound?
A: The normalized growth was 0.909.

Q: And the normalized growth (locus YBR160W, strain CDC28, hits give low values)?
A: Its normalized growth is 0.905.

Q: And the normalized growth (locus YDL017W, strain CDC7, hits give low values)?
A: Its normalized growth is 0.921.

Q: And the normalized growth (locus YDL028C, strain MPS1, hits give low values)?
A: The normalized growth was 0.924.

Q: What about the normalized growth (locus YDL101C, strain DUN1, hits give low values) of the same compound?
A: Its normalized growth is 0.921.

Q: And the normalized growth (locus YDL108W, strain KIN28, hits give low values)?
A: The normalized growth was 0.906.

Q: What about the normalized growth (locus YDL214C, strain PRR2, hits give low values) of the same compound?
A: Its normalized growth is 0.805.

Q: And the normalized growth (locus YDR052C, strain DBF4, hits give low values)?
A: The normalized growth was 0.884 (active).

Q: What about the normalized growth (locus YDR054C, strain cdc34, hits give low values) of the same compound?
A: The normalized growth was 0.885.

Q: And the normalized growth (locus YDR226W, strain ADK1, hits give low values)?
A: Its normalized growth is 0.866 (active).

Q: What about the normalized growth (locus YDR477W, strain SNF1, hits give low values) of the same compound?
A: The normalized growth was 0.748.

Q: What about the normalized growth (locus YER123W, strain YCK3, hits give low values) of the same compound?
A: Its normalized growth is 0.891.

Q: What about the normalized growth (locus YER133W, strain GLC7, hits give low values) of the same compound?
A: Its normalized growth is 0.802.

Q: And the normalized growth (locus YFL009W, strain cdc4, hits give low values)?
A: Its normalized growth is 0.92.

Q: What about the normalized growth (locus YFL029C, strain CAK1, hits give low values) of the same compound?
A: Its normalized growth is 0.921.

Q: And the normalized growth (locus YFR003C, strain YPI1, hits give low values)?
A: Its normalized growth is 0.913.

Q: And the normalized growth (locus YFR019W, strain FAB1, hits give low values)?
A: Its normalized growth is 0.925.

Q: And the normalized growth (locus YFR028C, strain CDC14, hits give low values)?
A: Its normalized growth is 0.834 (active).

Q: And the normalized growth (locus YGR040W, strain KSS1, hits give low values)?
A: The normalized growth was 0.805.

Q: What about the normalized growth (locus YGR052W, strain FMP48, hits give low values) of the same compound?
A: The normalized growth was 0.746.

Q: What about the normalized growth (locus YGR092W, strain DBF2, hits give low values) of the same compound?
A: The normalized growth was 0.814.

Q: And the normalized growth (locus YHR030C, strain SLT2, hits give low values)?
A: The normalized growth was 0.805 (active).

Q: And the normalized growth (locus YHR079C, strain IRE1, hits give low values)?
A: The normalized growth was 0.954.

Q: And the normalized growth (locus YHR082C, strain KSP1, hits give low values)?
A: Its normalized growth is 0.935.

Q: What about the normalized growth (locus YHR205W, strain SCH9, hits give low values) of the same compound?
A: The normalized growth was 0.993.

Q: And the normalized growth (locus YIL147C, strain SLN1, hits give low values)?
A: The normalized growth was 0.91.

Q: And the normalized growth (locus YJL095W, strain BCK1, hits give low values)?
A: Its normalized growth is 0.934.

Q: And the normalized growth (locus YJL128C, strain PBS2, hits give low values)?
A: The normalized growth was 0.966.

Q: What about the normalized growth (locus YJL157C, strain FAR1, hits give low values) of the same compound?
A: Its normalized growth is 0.749.

Q: And the normalized growth (locus YJR016C, strain ILV3, hits give low values)?
A: Its normalized growth is 0.896 (active).

Q: And the normalized growth (locus YJR066W, strain TOR1 (second series), hits give low values)?
A: Its normalized growth is 0.824.

Q: What about the normalized growth (locus YJR066W, strain TOR1, hits give low values) of the same compound?
A: Its normalized growth is 0.765.

Q: What about the normalized growth (locus YKL048C, strain ELM1, hits give low values) of the same compound?
A: Its normalized growth is 0.781 (active).

Q: What about the normalized growth (locus YKL067W, strain YNK1, hits give low values) of the same compound?
A: The normalized growth was 0.796.

Q: And the normalized growth (locus YKL101W, strain HSL1, hits give low values)?
A: The normalized growth was 0.822.

Q: And the normalized growth (locus YKL193C, strain SDS22, hits give low values)?
A: Its normalized growth is 0.922.

Q: What about the normalized growth (locus YKL203C, strain TOR2, hits give low values) of the same compound?
A: The normalized growth was 0.589 (active).

Q: What about the normalized growth (locus YLR113W, strain HOG1, hits give low values) of the same compound?
A: Its normalized growth is 1.

Q: And the normalized growth (locus YLR133W, strain CKI1, hits give low values)?
A: The normalized growth was 0.796.

Q: What about the normalized growth (locus YLR403W, strain SFP1, hits give low values) of the same compound?
A: Its normalized growth is 0.659 (active).

Q: What about the normalized growth (locus YML070W, strain DAK1, hits give low values) of the same compound?
A: Its normalized growth is 0.914.

Q: What about the normalized growth (locus YMR001C, strain CDC5, hits give low values) of the same compound?
A: The normalized growth was 0.939.

Q: What about the normalized growth (locus YMR205C, strain PFK2 (second series), hits give low values) of the same compound?
A: The normalized growth was 0.759.

Q: What about the normalized growth (locus YNL006W, strain LST8, hits give low values) of the same compound?
A: The normalized growth was 0.978.

Q: What about the normalized growth (locus YNL020C, strain ARK1, hits give low values) of the same compound?
A: Its normalized growth is 0.802.

Q: And the normalized growth (locus YNL161W, strain CBK1, hits give low values)?
A: Its normalized growth is 0.955.

Q: What about the normalized growth (locus YNL183C, strain NPR1, hits give low values) of the same compound?
A: Its normalized growth is 0.735.

Q: And the normalized growth (locus YNL207W, strain RIO2, hits give low values)?
A: The normalized growth was 0.858 (active).

Q: What about the normalized growth (locus YNL222W, strain SSU72, hits give low values) of the same compound?
A: The normalized growth was 0.956.

Q: What about the normalized growth (locus YNL307C, strain MCK1 (second series), hits give low values) of the same compound?
A: The normalized growth was 0.695.

Q: And the normalized growth (locus YOL078W, strain AVO1, hits give low values)?
A: The normalized growth was 0.925.

Q: And the normalized growth (locus YOL136C, strain PFK27, hits give low values)?
A: Its normalized growth is 0.922.

Q: What about the normalized growth (locus YOR061W, strain CKA2, hits give low values) of the same compound?
A: Its normalized growth is 0.902.

Q: What about the normalized growth (locus YOR119C, strain RIO1, hits give low values) of the same compound?
A: The normalized growth was 0.573 (active).

Q: And the normalized growth (locus YOR231W, strain MKK1, hits give low values)?
A: The normalized growth was 0.912.

Q: And the normalized growth (locus YOR329C, strain SCD5, hits give low values)?
A: The normalized growth was 0.965.

Q: What about the normalized growth (locus YPL031C, strain PHO85, hits give low values) of the same compound?
A: Its normalized growth is 0.788.

Q: What about the normalized growth (locus YPL153C, strain RAD53, hits give low values) of the same compound?
A: Its normalized growth is 0.837.

Q: What about the normalized growth (locus YPL204W, strain HRR25, hits give low values) of the same compound?
A: Its normalized growth is 0.872.

Q: And the normalized growth (locus YPL209C, strain IPL1, hits give low values)?
A: The normalized growth was 0.934.

Q: And the normalized growth (locus YPL256C, strain CLN2, hits give low values)?
A: The normalized growth was 0.999.

Q: What about the normalized growth (locus YPR025C, strain CCL1, hits give low values) of the same compound?
A: Its normalized growth is 0.937.

Q: And the normalized growth (locus YPR106W, strain ISR1, hits give low values)?
A: Its normalized growth is 0.913.

Q: And the normalized growth (locus YPR111W, strain DBF20, hits give low values)?
A: The normalized growth was 0.874.

Q: And the normalized growth (strain NNK1, hits give low values)?
A: Its normalized growth is 0.908.

Q: What about the normalized growth (strain TSCII, hits give low values) of the same compound?
A: Its normalized growth is 0.93.
